Tested on: Vero E6 infected with SARS-CoV-2
Experiment: inhibition of SARS-CoV-2 cytopathic effect; higher = more antiviral protection, active = above 15
Conditions: 48 h

Measured: inhibition of SARS-CoV-2 cytopathic effect

O=C(CCc1ccc(O)cc1)c1c(O)cc(O)cc1O [phloretin]
inactive: 1 nM -0.18% | 8.33 nM -0.18% | 100 nM 6.09% | 833.33 nM -0.49% | 10000 nM -1.02%

CNC(=O)Oc1ccccc1OC(C)C [propoxur]
inactive: 1 nM 2.55% | 8.33 nM 4.24% | 100 nM 3.02% | 833.33 nM 2.09% | 10000 nM 2.81%

CC1=C(/C=C/C(C)=C/C=C/C(C)=C/C(=O)O)C(C)(C)CCC1 [tretinoin]
inactive: 1 nM 1% | 8.33 nM -1.08% | 100 nM -0.09% | 833.33 nM 2.67% | 10000 nM 7.6%

CN(C)CCCN1c2ccccc2CCc2ccccc21 [imipramine]
inactive: 1 nM -4.38% | 8.33 nM 1.76% | 100 nM -1.33% | 833.33 nM -2.74% | 10000 nM -4.2%

Cc1ccc2c(c1)c1c3n2CCNC3CCC1 (stereo not given) [pirlindole]
inactive: 1 nM -1.68% | 8.33 nM -2.42% | 100 nM -1.65% | 833.33 nM 0.99% | 10000 nM -3.66%

CC1=CC(=O)c2ccccc2C1=O [menadione]
inactive: 1 nM 1% | 8.33 nM 1.27% | 100 nM -0.28% | 833.33 nM -0.16% | 10000 nM -2.15%

COc1cc2c(NC3CCN(C)CC3)nc(N3CCCN(C)CC3)nc2cc1OCCOCCN(C)C
inactive: 1 nM -0.25% | 8.33 nM 0.8% | 100 nM -0.4% | 833.33 nM 2.99% | 10000 nM -3.09%

Cc1cc(C)c(S(=O)(=O)Nc2ccccc2C(F)(F)F)c(C)c1
inactive: 1 nM 2.1% | 8.33 nM 6.17% | 100 nM 4.56% | 833.33 nM 2.55% | 10000 nM 4.64%

CC(C)C[C@@H](N)C1(c2ccc(Cl)cc2)CCC1
inactive: 1 nM -0.06% | 8.33 nM -2.41% | 100 nM -2.87% | 833.33 nM -1.42% | 10000 nM -7.34%

O=C(/C=C/c1ccc2c(c1)OCO2)N1CCCCC1 [ilepcimide]
inactive: 1 nM 0.84% | 8.33 nM 0.26% | 100 nM 1.04% | 833.33 nM -1.12% | 10000 nM 0.82%

CN1C2CCCC1CC(NC(=O)c1nn(C)c3ccccc13)C2 (stereo not given) [granisetron]
inactive: 1 nM 3.53% | 8.33 nM 4.21% | 100 nM -1.14% | 833.33 nM -2.63% | 10000 nM -4.21%

CS(=O)(=O)c1ccc(Oc2cc(F)cc(C#N)c2)c2c1[C@H](O)C(F)(F)C2
inactive: 1 nM 0.26% | 8.33 nM 2.61% | 100 nM 0.38% | 833.33 nM -1.3% | 10000 nM 0.01%

CC(C)(C)NCC(O)c1cc(Cl)c(N)c(C(F)(F)F)c1 (stereo not given) [mabuterol]
inactive: 1 nM -0.03% | 8.33 nM -0.53% | 100 nM 3.86% | 833.33 nM -1.18% | 10000 nM -0.72%

CCCN(CCC)C(=O)Cc1c(-c2ccc(Cl)cc2)nc2ccc(Cl)cn12 [alpidem]
inactive: 1 nM -5.3% | 8.33 nM -6.64% | 100 nM -7.76% | 833.33 nM -6.87% | 10000 nM -3.74%

CCC(=O)NS(=O)(=O)c1ccc(-c2c(-c3ccccc3)noc2C)cc1 [parecoxib]
inactive: 1 nM -0.31% | 8.33 nM 0.02% | 100 nM 1.66% | 833.33 nM 1.26% | 10000 nM -1.54%
